Many of the other results were omitted from the sample, so hits are more common in it than they were.
IDE exosite inh: insulin-degrading enzyme (human) exo-site inhibition | P14735 | purified IDE, FL-6b probe fluorescence polarization; hits give low values | z-score at 20 µM | hit rate 6.3% among 17,000;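 active = z-score of -3 or lower, meaning strong loss of probe binding signal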;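 note: His-tagged human IDE residues 42-1019 made in E. coli with 30 nM FL-6b probe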
Target sequence (P14735 42-1019 limits assumed): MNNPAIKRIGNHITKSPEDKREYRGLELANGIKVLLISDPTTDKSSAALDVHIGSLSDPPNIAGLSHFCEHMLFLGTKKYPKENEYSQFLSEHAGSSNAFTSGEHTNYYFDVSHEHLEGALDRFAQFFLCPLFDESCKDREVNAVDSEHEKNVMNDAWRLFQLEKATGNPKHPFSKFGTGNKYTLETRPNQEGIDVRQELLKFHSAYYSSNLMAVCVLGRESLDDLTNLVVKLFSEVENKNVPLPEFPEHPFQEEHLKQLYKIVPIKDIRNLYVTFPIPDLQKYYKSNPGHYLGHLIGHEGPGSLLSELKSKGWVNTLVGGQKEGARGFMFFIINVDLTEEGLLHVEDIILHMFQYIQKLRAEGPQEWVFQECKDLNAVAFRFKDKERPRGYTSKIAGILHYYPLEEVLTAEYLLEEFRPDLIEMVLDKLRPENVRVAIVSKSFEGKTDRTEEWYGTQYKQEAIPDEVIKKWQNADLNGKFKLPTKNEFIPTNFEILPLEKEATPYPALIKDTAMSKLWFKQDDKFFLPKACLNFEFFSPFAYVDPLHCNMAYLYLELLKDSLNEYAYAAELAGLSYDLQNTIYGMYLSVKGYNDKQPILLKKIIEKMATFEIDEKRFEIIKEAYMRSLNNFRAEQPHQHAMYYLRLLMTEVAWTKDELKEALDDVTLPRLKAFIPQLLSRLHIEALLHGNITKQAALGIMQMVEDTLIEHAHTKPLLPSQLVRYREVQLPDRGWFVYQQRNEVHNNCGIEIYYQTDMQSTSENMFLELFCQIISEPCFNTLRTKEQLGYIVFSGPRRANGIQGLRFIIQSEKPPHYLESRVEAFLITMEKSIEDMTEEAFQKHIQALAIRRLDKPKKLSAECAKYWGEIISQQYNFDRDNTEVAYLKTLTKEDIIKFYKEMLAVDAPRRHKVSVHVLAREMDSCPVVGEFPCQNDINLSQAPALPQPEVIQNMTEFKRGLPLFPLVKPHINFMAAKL
* marks the source's active call; other numbers are inactive results; ! = a repeat was not active.

SMILES	IDE exosite inh
O=C(Nc1cccc(F)c1)N1CCCCN2[C@H](CO)[C@H](c3ccc(-c4ccccc4F)cc3)[C@H]2C1	1.7
CCC(=O)N1CCCCN2[C@@H](CO)[C@@H](c3ccc(C#Cc4ccccc4F)cc3)[C@@H]2C1	-8.2*
CC(=O)N1CC(=O)N2[C@@H](CO)[C@H](c3ccc(-c4ccccc4)cc3)[C@@H]2C1	1.5
OC[C@@H]1[C@@H](c2ccc(-c3ccccc3)cc2)[C@H]2CN(Cc3cncnc3)CCCCN12	2.7
CN(C)C(=O)c1cccc(-c2ccc([C@H]3[C@H]4CN(C(=O)C5CCCCC5)CC(=O)N4[C@H]3CO)cc2)c1	2.2
C/C=C/c1ccc([C@@H]2[C@H](C#N)N(c3nc(CC)cs3)[C@H]2CO)cc1	0.95
COc1ccc(-c2ccc([C@H]3[C@@H](CO)N4C(=O)CN(C(=O)C5CCCC5)C[C@H]34)cc2)cc1	-7.7*
O=C(c1cnccn1)N1CC(=O)N2[C@H](CO)[C@@H](c3ccc(-c4ccccc4)cc3)[C@H]2C1	-0.27
Cn1cnc(S(=O)(=O)N2CCCCN3[C@H](C2)[C@H](c2ccc(-c4cccc(F)c4)cc2)[C@@H]3CO)c1	3.3
OC[C@@H]1[C@H](c2ccc(Br)cc2)[C@H]2CN(Cc3ccccn3)CCCCN12	0.72
CS(=O)(=O)N1[C@H](C#N)[C@H](c2ccccc2)[C@@H]1CO	3.1
N#C[C@@H]1[C@@H](c2ccccc2-c2cccc(F)c2)[C@H](CO)N1C(=O)C1CCCCC1	2.7
Cc1ccccc1-c1ccc(C2[C@@H]3CN(C(=O)Cc4ccncc4)C[C@H]2N3)cc1 (stereo partly drawn)	-9*!
COc1cccc(S(=O)(=O)N2[C@@H]3CNC[C@H]2C3c2ccc(-c3cccc(C)c3)cc2)c1 (stereo partly drawn)	-1.5
CCCNC(=O)N1CC(=O)N2[C@H](C1)[C@@H](c1ccc(C#Cc3ccc(F)cc3)cc1)[C@@H]2CO	1.2
COc1ccccc1-c1ccccc1[C@H]1[C@@H](CO)N(C(=O)C2CCC2)[C@H]1C#N	2.7
OC[C@@H]1[C@@H](c2ccc(C#Cc3ccccc3)cc2)[C@@H]2CN(Cc3ccccn3)CCCCN12	-8.6*
O=C(NC1CCCC1)N1CC(=O)N2[C@@H](CO)[C@@H](c3ccc(-c4cccnc4)cc3)[C@@H]2C1	1.3
COc1ccc([C@@H]2CC=CC[C@H](C)Oc3ccccc3C(=O)N(C)[C@@H](Cc3ccccc3)C(=O)N2)c(OC)c1 (mixture of isomers)	-0.12
CN1CCCCN2[C@@H](CO)[C@H](c3ccc(-c4cccnc4)cc3)[C@@H]2C1	-1.9
COCC(=O)N1CCCCN2[C@@H](CO)[C@H](c3ccc(-c4ccccc4)cc3)[C@@H]2C1	0.00094
N#Cc1ccc(-c2ccc([C@@H]3[C@@H](CO)N4C(=O)CN(C(=O)C5CCCC5)C[C@@H]34)cc2)cc1	2.3
COc1ccc(-c2ccc([C@H]3[C@@H](C#N)N(C(=O)NC4CCCCC4)[C@@H]3CO)cc2)cc1	3
CC(=O)N1CCCCN2[C@H](CO)[C@H](c3ccc(-c4cccc(C)c4)cc3)[C@H]2C1	-12*
CS(=O)(=O)N1CCCCN2[C@H](CO)[C@@H](c3ccc(C#Cc4ccccn4)cc3)[C@@H]2C1	-1.6
SMILES	IDE exosite inh
O=C(Nc1cccc(F)c1)N1CCCCN2[C@@H](CO)[C@H](c3ccc(C#Cc4ccccc4)cc3)[C@@H]2C1	-3.5*
COc1ccc2c3c([nH]c2c1)[C@@H](CO)N(Cc1nccs1)CC31CN(Cc2ccncc2)C1	-3.2*
OC[C@H]1[C@H](c2ccc(-c3ccccc3F)cc2)[C@@H]2CN(Cc3cncnc3)CCCCN12	2.2
CC(=O)N(C)C[C@H]1[C@@H](c2ccc(-c3cccc(C#N)c3)cc2)[C@@H](CO)N1C(C)=O	0.89
CCC(=O)N1CCCCN2[C@@H](CO)[C@H](c3ccc(C#CCOC)cc3)[C@@H]2C1	2.8
O=C(Nc1cccc(F)c1)N1CCCCN2[C@H](C1)[C@H](c1ccc(C#Cc3ccccc3)cc1)[C@@H]2CO	2.6
COc1ccc2c3c(n(C)c2c1)[C@@H](CO)N(C)CC31CN(C(=O)C2CCC2)C1	-1.2
CCC(=O)N1CCCCN2[C@@H](CO)[C@H](c3ccc(C#Cc4ccccc4F)cc3)[C@@H]2C1	-3.9*
N#C[C@@H]1[C@@H](c2ccc(C#Cc3ccc(F)cc3)cc2)[C@H](CO)N1C(=O)C1CCCC1	5.4
CCCC#Cc1ccc([C@@H]2[C@@H](CO)N3C(=O)CN(C(=O)Nc4cc(F)ccc4F)C[C@H]23)cc1	4.1
COc1ccc2c3c(n(C)c2c1)[C@H](CO)N(S(C)(=O)=O)CC31CCN(Cc2nccs2)CC1	-0.37
O=C(Nc1ccccc1)N1CC(=O)N2[C@H](CO)[C@@H](c3ccc(C#CC4CC4)cc3)[C@@H]2C1	1.4
CN(C)CC#Cc1ccc([C@@H]2[C@@H](CO)N3C(=O)CN(C(=O)Cc4ccccc4)C[C@@H]23)cc1	0.6
CN(C)CC(=O)N1[C@H](C#N)[C@H](c2ccccc2-c2ccc(C(=O)N(C)C)cc2)[C@H]1CO	0.61
C[C@@H]1CN([C@H](C)CO)S(=O)(=O)c2ccc(-c3ccncc3)cc2O[C@H]1CN(C)S(C)(=O)=O	-0.94
COc1ccc([C@H]2C/C=C\C[C@H](c3cccc(Cl)c3)NC(=O)[C@@H](c3ccccc3)CC(=O)N2)c(OC)c1	0.62
O=C(Nc1ccccc1)N1CC(=O)N2[C@H](CO)[C@H](c3ccc(C#CC4CC4)cc3)[C@@H]2C1	-0.49
CN(C)C(=O)c1ccc(-c2ccc([C@H]3[C@H](CO)N4CCCCN(CC5CC5)C[C@@H]34)cc2)cc1	2.9
Cc1ccccc1-c1ccc([C@H]2[C@@H](CO)N3CCCCN(S(=O)(=O)c4cn(C)cn4)C[C@@H]23)cc1	-3.4*
N#C[C@@H]1[C@@H](c2ccccc2-c2ccccc2)[C@H](CO)N1C(=O)Cc1ccncc1	-1.8
O=C(Cc1ccccn1)N1CC2(C1)[C@H](c1ccccc1)[C@@H](CO)N2C(=O)c1ccncc1	-3.7*
C/C=C/c1ccc([C@@H]2[C@@H](C#N)N(c3ncc(CC)s3)[C@@H]2CO)cc1	4.7
O=C(c1cccnc1)N1CC(=O)N2[C@H](C1)[C@H](c1ccc(-c3cccnc3)cc1)[C@@H]2CO	1.8
C/C=C/c1ccc([C@H]2[C@@H](CO)N(C(=O)C3CCCC3)[C@H]2CNCC)cc1	0.75
O=C(Cc1ccncc1)NCC[C@H]1CC[C@H](NS(=O)(=O)c2ccccc2Cl)[C@H](CO)O1	1.8
SMILES	IDE exosite inh
C[C@@H]1CN([C@@H](C)CO)C(=O)c2cc(NC(=O)Nc3ccc(C(F)(F)F)cc3)ccc2O[C@@H](C)CCCCO[C@H]1CN(C)S(=O)(=O)c1ccc(Cl)cc1	0.032
CCC(=O)N1CCCCN2[C@H](CO)[C@H](c3ccc(C#CCOC)cc3)[C@H]2C1	3
COCC(=O)N1[C@@H](CO)[C@@H](c2ccc(-c3ccccc3OC)cc2)C12CN(C(C)=O)C2	0.23
COc1cccc(-c2ccc([C@H]3[C@H](CO)N4C(=O)CN(C(=O)NC(C)C)C[C@@H]34)cc2)c1	-6.9*
CN(C)C(=O)c1ccc(-c2ccccc2[C@H]2[C@@H](C#N)N(C(=O)C3CCCCC3)[C@@H]2CO)cc1	1.1
Cc1cccc(-c2ccc([C@@H]3[C@H]4CN(C(=O)NC(C)C)CCCCN4[C@H]3CO)cc2)c1	-12*
CCC(=O)N1CC(=O)N2[C@H](C1)[C@H](c1ccc(C#Cc3cccc(OC)c3)cc1)[C@@H]2CO	-9.2*
COc1ccccc1-c1ccc([C@@H]2[C@@H](CO)N3CCCCN(Cc4ccncc4)C[C@@H]23)cc1	-6.8*
O=S(=O)(c1ccccc1F)N1CCCCN2[C@@H](CO)[C@H](c3ccc(-c4cccnc4)cc3)[C@@H]2C1	2.2
CC(C)CC#Cc1ccc([C@H]2[C@@H](CO)N3C(=O)CN(C(=O)NC(C)C)C[C@H]23)cc1	3
Cc1ccccc1S(=O)(=O)N1CC(=O)N2[C@H](CO)[C@H](c3ccc(C#CC4CC4)cc3)[C@H]2C1	1.9
